# Records with an inconclusive call do not appear. More than one record can exist for a structure, and the calls need not agree. Activity calls are given as the source filed them. How the source made its calls, unless noted: active means hit-call score of the fitted dose curve at least 0.9, where 1 is the maximum; inactive means score below 0.9.
# Assays:
# [1] = CCTE_Harrill_HTTr_Viability_MCF7: CCTE's 6-hour Cell Viability Assessment for the High-Throughput Transcriptomics (HTTr) Platform, in MCF-7 cells cultured in DMEM + 10% fetal bovine serum, Harrill Lab (AID 2284010)
# Method in brief: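 PI exclusion, high-content imaging; 8-pt dilution series, 6 h exposure; bidirectional fit vs DMSO (neg. ctrl/baseline); gain of signal = loss of membrane integrity.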
# [2] = CCTE_Harrill_HTTr_Apoptosis_MCF7: CCTE's 6-hour Apoptosis Assessment for the High-Throughput Transcriptomics (HTTr) Platform, in MCF-7 cells cultured in DMEM + 10% fetal bovine serum, Harrill Lab (AID 2284011)
# Method in brief: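 Apoptosis in MCF-7 cells grown in DMEM with 10% fetal bovine serum was scored after a six hour exposure by high content imaging of caspase-3/7 activation (CellEvent Caspase 3/7 Green), with DMSO serving as negative control and baseline.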
# [3] = CCTE_Harrill_HTTr_CellCount_MCF7: CCTE's Cell Proliferation Assessment for the High-Throughput Transcriptomics (HTTr) Platform, Harrill Lab (AID 2284012; active means hit-call score of the fitted dose curve at least 0.9, where 1 is the maximum;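 further: count of Hoechst-stained nuclei per well by high-content imaging in MCF-7 cells; cells exposed to compound for six hours; intended direction is loss of nuclei count meaning fewer cells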)
# Method in brief: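 Readout: Hoechst nuclear count by high-content imaging. MCF-7, 8-point dilution series, 6 h exposure. Bidirectional fit vs DMSO baseline.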
Structure (SMILES),outcome [1],outcome [2],AC50 [2],outcome [3]
O=C1C=CC(=O)O1,inactive,inactive,,
Cc1cc(=O)n(-c2ccccc2)n1C,inactive,inactive,,
O=Cc1ccc(CO)o1,inactive,inactive,,
Oc1ccc(Cl)cc1Cc1cc(Cl)ccc1O,inactive,inactive,,
O=C1CCCCCCCCCCC(=O)OCCO1,inactive,inactive,,
CN(C)c1ccc(C(=N)c2ccc(N(C)C)cc2)cc1,inactive,inactive,40.5 µM (active),inactive
C#CC1(O)CC[C@H]2[C@@H]3CCC4=CCCC[C@@H]4[C@H]3CC[C@@]21C (stereo partly drawn),inactive,inactive,,
Cc1ccccc1C,inactive,inactive,,
CC(=O)[C@@]1(O)CC[C@H]2[C@@H]3C[C@H](C)C4=CC(=O)C=C[C@]4(C)[C@@]3(F)[C@@H](O)C[C@@]21C,inactive,inactive,,inactive
[Cl][Nd]([Cl])[Cl],inactive,inactive,,
Cc1c(C)c([N+](=O)[O-])c(C(C)(C)C)c([N+](=O)[O-])c1C,inactive,inactive,,
Cc1cccc(N(C)C(=S)Oc2ccc3ccccc3c2)c1,inactive,inactive,,
O=C1CCCC1,inactive,inactive,,
CCCNC(=O)NS(=O)(=O)c1ccc(Cl)cc1,inactive,inactive,,
CC(=O)OC(C)C,inactive,inactive,,
Cn1c([N+](=O)[O-])cnc1COC(N)=O,inactive,inactive,,
O=c1cc(-c2ccccc2)oc2ccccc12,inactive,inactive,,
C=CC(=O)NC(C)(C)CS(=O)(=O)O,inactive,inactive,,
O=C(C(Cl)Cl)N1CCOC12CCCCC2,inactive,inactive,,
O=c1[nH]nc(-c2ccc([N+](=O)[O-])o2)o1,inactive,inactive,,

# From PubChem BioAssay (EPA / NIEHS)
